The panel holds about 83,000 compounds, 20% with a hit somewhere; the sample as a whole holds those more often.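 Testing used 96-well plates and a 48-hour single-concentration exposure. Example: -40 means 40% of the starting cells died.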 Values without a mark were called inactive. The source made the active and inactive calls. How the source made its calls: active means growth percent below 10; inactive means the rest.

Some test systems named below: SK-MEL-2 melanoma; EKVX NSCLC; UO-31 renal; TK-10 renal; ACHN renal; A498 renal; CCRF-CEM leukemia; MOLT-4 leukemia; SR leukemia; RPMI-8226 leukemia; OVCAR-8 ovarian; OVCAR-5 ovarian; OVCAR-4 ovarian; SK-OV-3 ovarian; OVCAR-3 ovarian; HS 578T breast; NCI/ADR-RES ovarian; SN12C renal; CAKI-1 renal; IGROV1 ovarian.
What all share (test): NCI-60 one-dose screen, 48 h (100 = growth as untreated, 0 = no growth, -100 = all killed)
Common to all, as to settings: 10 µM unless noted

On to `Cc1cc(=O)c2cc3nc(-c4cccnc4)oc3c(Br)c2o1`, for which the growth in the assay with SK-MEL-2 melanoma was 131%; with EKVX NSCLC it was 98.9%; in the assay with UO-31 renal, 106%; in the assay with TK-10 renal it was 153%; in the assay with ACHN renal, 110%; in the assay on A498 renal, 103%. Moreover, the growth is 94.1% with CCRF-CEM leukemia; 89.7% in the assay on MOLT-4 leukemia; 70.7% in the assay on SR leukemia; 90% in the assay on RPMI-8226 leukemia; 99.9% with OVCAR-8 ovarian; 90.1% in the assay on OVCAR-5 ovarian. For the same molecule, the growth in the assay on OVCAR-4 ovarian was 101%; in the assay with SK-OV-3 ovarian, 195%; in the assay with OVCAR-3 ovarian, 123%; in the assay on HS 578T breast it was 116%; in the assay with NCI/ADR-RES ovarian it was 83.9%.
In the case of `COc1ccc(OC)c(Nc2nc3nonc3nc2Nc2cc(OC)ccc2OC)c1`, the growth in the assay with SK-MEL-2 melanoma is 64.5%; with SN12C renal, 32.3%; in the assay on UO-31 renal it was 10.8%; with TK-10 renal it was 36.1%; in the assay with ACHN renal it was -33.4% (active); in the assay on CAKI-1 renal, 53%. In addition, the growth in the assay on A498 renal is 60.7%; in the assay with CCRF-CEM leukemia it was 97.8%; in the assay with MOLT-4 leukemia, 88.8%; in the assay with SR leukemia it was 79.2%; with RPMI-8226 leukemia, 36.1%; with OVCAR-8 ovarian, 47.8%. The growth is 92.3% with OVCAR-5 ovarian; -27.6% (active) with OVCAR-4 ovarian; 46.1% in the assay on SK-OV-3 ovarian; 95.3% in the assay on IGROV1 ovarian; 26% in the assay on OVCAR-3 ovarian; 44.6% in the assay on HS 578T breast. For the same molecule, in the assay on NCI/ADR-RES ovarian, the growth is 44.8%.
Regarding `COc1ccc(-c2nc3sccn3c2/C=C/C(=O)c2c[nH]c3ccccc23)cc1`, the growth with SK-MEL-2 melanoma is 90.9%; in the assay on EKVX NSCLC, 58.3%; in the assay with UO-31 renal it was 82.7%; in the assay with TK-10 renal it was 73%; in the assay with ACHN renal, 40.6%; in the assay with CAKI-1 renal, 49.6%. Also, the growth in the assay on A498 renal was 68.2%; in the assay with CCRF-CEM leukemia it was 90.9%; in the assay with MOLT-4 leukemia, -5.59% (active); in the assay on RPMI-8226 leukemia it was 154%; in the assay with OVCAR-8 ovarian it was 63.9%; in the assay with OVCAR-5 ovarian, 63.5%. The growth in the assay with OVCAR-4 ovarian is 42.6%; in the assay on SK-OV-3 ovarian, 79.6%; in the assay with IGROV1 ovarian, 79.2%; in the assay with OVCAR-3 ovarian, 68.1%; with HS 578T breast it was 74.9%; in the assay with NCI/ADR-RES ovarian, 59.1%.
`Cc1ccc(NSc2ccccc2[N+](=O)[O-])cc1`: the growth with SK-MEL-2 melanoma is 23.5%; with EKVX NSCLC it was 50.1%; in the assay on TK-10 renal, 51.7%; with ACHN renal, 50.4%; in the assay with CAKI-1 renal, 34.2%; with A498 renal, 6.22% (active). Moreover, the growth with CCRF-CEM leukemia is 12.4%; in the assay on MOLT-4 leukemia, 29.5%; in the assay on SR leukemia it was 9.72% (active); in the assay on RPMI-8226 leukemia, 19.9%; in the assay with OVCAR-8 ovarian, 33.1%; with OVCAR-5 ovarian it was 49.7%. The growth in the assay on OVCAR-4 ovarian was 73.2%; with SK-OV-3 ovarian, 28.3%; in the assay on IGROV1 ovarian it was 38%; in the assay on OVCAR-3 ovarian, 7.41% (active); in the assay with HS 578T breast it was 32.2%; in the assay with NCI/ADR-RES ovarian, 14%.
For `COc1cc(NC(=O)c2cccc(-c3cc(=O)c4c(O)c(OC)c(OC)cc4o3)c2)cc(OC)c1OC`, the growth is 69.6% with SK-MEL-2 melanoma; 63% in the assay on SN12C renal; 34.3% with UO-31 renal; 74.8% in the assay on TK-10 renal; 16.3% in the assay with ACHN renal; 62.5% in the assay with CAKI-1 renal. Besides, the growth was 80.1% with A498 renal; 58.1% in the assay on CCRF-CEM leukemia; 72.8% in the assay on MOLT-4 leukemia; 54.4% with SR leukemia; 27% in the assay on RPMI-8226 leukemia; 23.1% in the assay with OVCAR-8 ovarian. For the same molecule, the growth in the assay with OVCAR-5 ovarian is 77.4%; in the assay on OVCAR-4 ovarian, 58.6%; in the assay on IGROV1 ovarian, 70.4%; in the assay on OVCAR-3 ovarian it was 23.8%; in the assay with HS 578T breast, -3.91% (active); with NCI/ADR-RES ovarian, 49.4%.
Consider `Nc1ccc(CCCCc2ccccc2)c(Cl)c1`, for which the growth in the assay on SK-MEL-2 melanoma was 91.2%; in the assay with SN12C renal it was 87.4%; with UO-31 renal, 63.9%; in the assay on TK-10 renal it was 88.7%; in the assay on ACHN renal it was 94.2%; in the assay on CAKI-1 renal, 83.8%. The growth in the assay with A498 renal is 73.2%; with CCRF-CEM leukemia, 60.1%; in the assay on MOLT-4 leukemia, 69.2%; in the assay with SR leukemia, 92.7%; in the assay on RPMI-8226 leukemia, 85.4%; with OVCAR-8 ovarian it was 94%. For the same molecule, the growth is 96.7% with OVCAR-5 ovarian; 84.4% in the assay on OVCAR-4 ovarian; 98.7% in the assay on SK-OV-3 ovarian; 87.2% in the assay with IGROV1 ovarian; 94.3% with OVCAR-3 ovarian; 93.7% in the assay on HS 578T breast. In the assay with NCI/ADR-RES ovarian, the growth was 104%.
Take `CCN(CC)CCCC(C)NCc1ccccc1` (stereo unspecified): the growth was 80.9% in the assay with SK-MEL-2 melanoma; 102% in the assay with EKVX NSCLC; 83.5% with UO-31 renal; 83.6% in the assay with TK-10 renal; 105% in the assay with A498 renal; 120% in the assay on CCRF-CEM leukemia. For the same molecule, the growth in the assay with SR leukemia was 111%; with RPMI-8226 leukemia it was 107%; in the assay with OVCAR-8 ovarian, 93.7%; in the assay on OVCAR-5 ovarian, 97.6%; in the assay on OVCAR-4 ovarian, 105%; in the assay on SK-OV-3 ovarian, 118%. Besides, the growth was 95.6% with IGROV1 ovarian, 104% with OVCAR-3 ovarian, 115% in the assay on HS 578T breast and 106% with NCI/ADR-RES ovarian.
Regarding `CCN(CC)N=Nc1nn(C(=O)Nc2ccc(Cc3ccccc3)cc2)c2ccc(Cl)cc12`, the growth was 72.9% in the assay on SK-MEL-2 melanoma; 47.5% in the assay with EKVX NSCLC; 65.6% in the assay with UO-31 renal; 83.5% in the assay with TK-10 renal; 28.1% with ACHN renal; 65.9% with CAKI-1 renal. Moreover, the growth in the assay with A498 renal was 87.9%; in the assay on CCRF-CEM leukemia it was 62.5%; in the assay on RPMI-8226 leukemia, 57.1%; with OVCAR-8 ovarian it was 69.3%; in the assay with OVCAR-5 ovarian, 87.7%; in the assay with OVCAR-4 ovarian, 75.7%. For the same molecule, the growth in the assay with SK-OV-3 ovarian was 92.2%; in the assay with IGROV1 ovarian, 88%; with OVCAR-3 ovarian, 87.6%; with HS 578T breast, 91.5%; with NCI/ADR-RES ovarian it was 82.1%.
As to `COc1ccc(C(=O)/C=C/c2cc3c(c(OC)c2)OCC(=O)N3)cc1`, the growth with SK-MEL-2 melanoma is 110%; in the assay on SN12C renal it was 48.7%; in the assay with UO-31 renal, 62.2%; in the assay on TK-10 renal it was 116%; in the assay with ACHN renal, 46.3%; in the assay with CAKI-1 renal it was 20.8%. Besides, the growth is 94.3% with A498 renal; 7.77% (active) with CCRF-CEM leukemia; 6.17% (active) in the assay with MOLT-4 leukemia; 20.4% with SR leukemia; 5.42% (active) in the assay with RPMI-8226 leukemia; 44.8% with OVCAR-8 ovarian. Also, the growth is 45.7% with OVCAR-5 ovarian; 53.7% in the assay on OVCAR-4 ovarian; 103% with SK-OV-3 ovarian; 80% with IGROV1 ovarian; 2.27% (active) with OVCAR-3 ovarian; 42.3% in the assay with HS 578T breast. Further, the growth in the assay on NCI/ADR-RES ovarian was 36.7%.
